Records with an inconclusive call do not appear. Activity calls are given as the source filed them. The call rests on the fitted dose curve; in most records, active means well fitted inhibition curve with a large enough effect; inconclusive means small, poorly fitted or top-dose-only effect, or effect the other way; inactive means no such curve, though single readings can be large or run the other way.

Sequence of Nuclear receptor ROR-gamma (Mus musculus) (P51450 whole entry, looked up, the tested form may be a part): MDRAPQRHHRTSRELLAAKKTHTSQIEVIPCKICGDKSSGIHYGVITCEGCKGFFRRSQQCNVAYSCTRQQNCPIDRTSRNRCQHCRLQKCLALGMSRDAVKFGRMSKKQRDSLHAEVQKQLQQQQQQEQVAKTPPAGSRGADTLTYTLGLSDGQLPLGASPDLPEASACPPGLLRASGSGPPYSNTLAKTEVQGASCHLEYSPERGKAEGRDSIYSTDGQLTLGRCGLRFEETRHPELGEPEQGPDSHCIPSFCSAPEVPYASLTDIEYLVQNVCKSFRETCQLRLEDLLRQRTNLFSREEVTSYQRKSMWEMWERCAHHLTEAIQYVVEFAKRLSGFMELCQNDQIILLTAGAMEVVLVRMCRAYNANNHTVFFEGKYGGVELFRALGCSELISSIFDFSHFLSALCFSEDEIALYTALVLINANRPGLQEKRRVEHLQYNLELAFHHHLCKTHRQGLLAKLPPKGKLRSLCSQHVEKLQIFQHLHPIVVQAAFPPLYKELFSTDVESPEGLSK

This test concerns the target Nuclear receptor ROR-gamma (Mus musculus) (UniProt P51450). The test is described as follows: Secondary confirmation assay for inhibitors of ROR gamma transcriptional activity. The note with it: Drosophila S2 Gal4-RORgamma UAS-luciferase reporter, 20 h; series mostly up to 92.2 µM. An excerpt:
NIH Molecular Libraries Probe Production Network [MLPCN] NIH Chemical Genomics Center [NCGC] MLPCN Grant: R03 DA026211-01 Assay Provider: Dan Littman, New York University Keywords: NIH Roadmap, MLPCN, MLI, MLSMR, qHTS, NCGC, qHTS, nuclear hormone receptor, retinoic acid-related orphan receptor, ROR gamma Assay Overview: The retinoic acid-related orphan receptor (ROR) gamma is a transcription factor that has a central role in the differentiation of Th17 cells, a subset of T helper cells that secrete the inflammatory cytokines IL-17, IL-17F, and IL-22. Th17 cells have been implicated in graft versus host disease, autoimmune disease and asthma. ROR gamma is induced in naive T helper cells in the presence of TGF-beta combined with IL-6, IL-21, or IL-23, and thereafter directs the expression of the Th17 lineage cytokines. To study the mechanism of action of ROR gamma, an insect cell-based assay was screened. This Drosophila Schneider cell line was stably transfected with two vectors: a gene expressing a fusion of the Gal4 DNA binding domain and ROR gamma transactivation domain under the control of the metallothionine promoter and a Photinus luciferase reporter regulated by the Gal4 binding site enhancer, UAS. […] Small molecule inhibitors of ROR gamma activity are detected by a decrease in luciferase reporter activity.
Assay Protocol Summary: For screening, 600 cells in 4 uL/well were dispensed into white solid 1536-well plates (Grenier) using a solenoid-based dispenser. Following transfer of 23 nL compound or DMSO vehicle by a pin tool, the plates were incubated 1 hr at ambient temperature, and 1 uL/well copper sulfate (700 uM final concentration) was added. The plates were centrifuged 15 s at 1000 RPM and incubated 20 hr at ambient temperature. After addition of 1.5 uL Photinus luciferase detection reagent, the plates were incubated 10 min at ambient temperature and then read by an ViewLux (Perkin Elmer) to detect luminescence. Keywords: NIH Roadmap, MLPCN, MLI, MLSMR, qHTS, NCGC, qHTS, nuclear hormone receptor, retinoic acid-related orphan receptor, ROR gamma
In the case of `COc1cc(O)c(C(CC(=O)N2CC(C)CC(C)C2)c2ccc(N(C)C)cc2)c(OC)c1` (stereo not given), the Potency was 2.88 µM (active).
To `COc1ccc(-c2c[n+]3c(n2-c2ccc(C)cc2)CCCCC3)cc1` belongs 11.5 µM (active); to `COc1cc(O)c(C(CC(=O)N2CCCCC2C)c2ccc3c(c2)OCO3)c(OC)c1` (stereo not given), 25.7 µM (active).
Consider `COc1cc(O)c(C(CC(=O)NCc2ccccc2)c2ccc3c(c2)OCO3)c(OC)c1` (stereo not given), for which the Potency entry is “inactive”.
To `COC(=O)Cn1c(CN2CCc3ccccc3C2)nc2c1c(=O)n(C)c(=O)n2C` belongs 6.45 µM (active); to `CCC(=O)C1CCCN(C(=O)CC(c2ccc3c(c2)OCO3)c2c(O)cc(OC)cc2OC)C1` (stereo not given), “inactive”; to `COc1cc(O)c(C(CC(=O)N2CCCC(C)(C)C2)c2ccc3c(c2)OCO3)c(OC)c1` (stereo not given), 5.12 µM (active).
To `Cc1ccc(O)c(C(CC(=O)NC2CCCCC2)c2ccccc2)c1` (stereo not given) belongs “inactive”; to `CCOC(=O)c1sc(NC(=O)c2cc3c(s2)CCC(C)C3)nc1C` (stereo not given), 0.144 µM (active).
To `O=C(CCCOc1ccccc1)Nc1nc2ccccc2[nH]1` belongs 7.24 µM (active).
Take `COc1cc(O)c(C(CC(=O)N2CCOCC2)c2ccc3c(c2)OCO3)c(OC)c1` (stereo not given): the Potency entry was “inactive”.
Then `O=C(NC(=S)Nc1nc(-c2ccccc2)cs1)c1cccnc1`, with 5.12 µM (active); and `COc1cc(O)c(C(CC(=O)N2CCCC(c3ccccc3)C2)c2ccc3c(c2)OCO3)c(OC)c1` (stereo not given), with “inactive”.
Take `COc1cc(O)c(C(CC(=O)N2CCC(C)CC2)c2ccc(C)cc2)c(OC)c1` (stereo not given): the Potency is 14.4 µM (active).
`CCOc1ncccc1C(=O)OCC(=O)Nc1ccc(-c2nc3ccc(C)cc3s2)cc1`: the Potency is 0.407 µM (active).
As to `Cc1ccc(C(=O)O/N=C/c2ccc(N(C)C)cc2)cc1`, the Potency is 32.3 µM (active).
To `CC(C)(C)c1ccc(-c2noc(CCC(=O)Nc3cccnc3)n2)cc1` belongs 0.257 µM (active); to `COc1cc(O)c(C(CC(=O)N2CCCC(COc3ccc(F)cc3)C2)c2ccc3c(c2)OCO3)c(OC)c1` (stereo not given), “inactive”; to `C=C1Nc2c(-c3ccc(F)cc3)cnn2C(N)=C1c1ccccc1`, 0.0911 µM (active).
To `CC1CCCN(C(=O)CC(c2ccccc2)c2ccccc2O)C1` (stereo not given) belongs “inactive”; to `CCC1(CC)CCN(C(=O)CC(c2ccc3c(c2)OCO3)c2c(O)cc(OC)cc2OC)C1` (stereo not given), 22.9 µM (active); to `COc1cc(O)c(C(CC(=O)Nc2cccc3ccccc23)c2ccc3c(c2)OCO3)c(OC)c1` (stereo not given), “inactive”.
For `CCC1CCCN(C(=O)CC(c2ccc3c(c2)OCO3)c2c(O)cc(OC)cc2OC)C1` (stereo not given), the Potency was 3.23 µM (active).
Then `Cc1cc(C)c2sc(NC(=O)c3ccc(N4C(=O)CCC4=O)cc3)nc2c1`, with 0.229 µM (active); and `COc1cc(O)c(C(CC(=O)N(Cc2ccccc2)Cc2ccccc2)c2ccc3c(c2)OCO3)c(OC)c1` (stereo not given), with “inactive”; and `CC1CCCN(C(=O)CC(c2ccccc2)c2ccc(O)cc2)C1` (stereo not given), with “inactive”.
To `COc1cc(O)c(C(CC(=O)N2CCCC(C)C2)c2ccccc2)c(OC)c1` (stereo not given) belongs 7.24 µM (active); to `COc1cc(O)c(C(CC(=O)N2CCOCC2)c2ccc(OC)c(OC)c2)c(OC)c1` (stereo not given), “inactive”.
Then `O=S(=O)(c1ccc(NC(=S)N/N=C/c2ccc(Oc3ccccc3)cc2)cc1)N1CCOCC1`, with 1.15 µM (active); and `COc1cc(O)c(C(CC(=O)N2CCCCC2)c2ccc(OC)c(OC)c2)c(OC)c1` (stereo not given), with “inactive”.
For the compound `Cc1ccc(-c2cn(-c3ccccc3)c3[n+]2CCCS3)cc1`, the Potency is 28.8 µM (active).
Then `COc1cc(O)c(C(CC(=O)N2CC(C)NC(C)C2)c2ccc3c(c2)OCO3)c(OC)c1` (stereo not given), with “inactive”; and `CCOc1ccc(C(CC(=O)N2CCCC(C)C2)c2c(O)cc(OC)cc2OC)cc1` (stereo not given), with 4.07 µM (active).
Then `Cc1cccc(-c2nc3cc(NC(=O)C4CCCO4)ccc3o2)c1` (stereo not given), with 0.724 µM (active).
To `COC(=O)c1ccc(OCC(=O)c2ccc(O)cc2O)cc1` belongs 0.363 µM (active); to `COc1ccccc1CNC(=O)[C@@H](NC(=O)C1CCN(C(=O)[C@@H]2CCCN2C(=O)OC(C)(C)C)CC1)C(C)C`, 12.9 µM (active).
For `COc1cc(O)c(C(CC(=O)N2CCCC(C)C2)c2ccc(OC)c(OC)c2)c(OC)c1` (stereo not given), the Potency is 9.11 µM (active).
To `COc1ccc(C(CC(=O)Nc2ccc(F)cc2)c2ccccc2)cc1` (stereo not given) belongs “inactive”; to `COc1ccc(OC)c(NC(=S)N(CCc2c(C)[nH]c3ccccc23)Cc2cccs2)c1`, 12.9 µM (active); to `COc1cc(O)c(C(CC(=O)N(C)c2cccc(C)c2)c2ccc3c(c2)OCO3)c(OC)c1` (stereo not given), “inactive”.

The values are drawn from PubChem BioAssay AID489037 (National Center for Advancing Translational Sciences (NCATS), 2010).
